Data published in PubChem BioAssay AID1159580 (chemical genetic matrix, 2015).
About 2,000 (36%) of roughly 5,500 compounds were called active. Inconclusive results (about 18%) are left out. Cut-off read from the data, not from the text of the source: active = normalized growth mostly below about 0.91 (no sharp cut-off); inconclusive = no clear call, values can overlap the other calls; inactive = mostly above about 0.92. The list shows a part of the results.

Test: chemical genetic growth profiling, strain panel (AID 1159580);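 note: tested at 20 µM; growth read once vehicle control cultures reached saturation at 30 °C; 1 = growth at the plate median or of vehicle wells; lower values mean less growth of the strain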
Conditions: S. cerevisiae deletion strains, growth OD

Measured: normalized growth

O=C(O)c1cc([N+](=O)[O-])ccc1NCCCc1ccccc1
active: locus YDL185W, strain tfp1, active compounds read low 0.868 | locus YER155C, strain BEM2, active compounds read low 0.915 | locus YGL078C, strain dbp3, active compounds read low 0.895 | locus YHR094C, strain hxt1, active compounds read low 0.921 | locus YIL125W, strain kgd1, active compounds read low 0.861 | locus YIR030C, strain dcg1, active compounds read low 0.918 | locus YKL009W, strain mrt4, active compounds read low 0.707 | locus YKL068W, active compounds read low 0.873 | locus YKL085W, strain MDH1 (second series), active compounds read low 0.848
inactive: locus YAL013W, strain DEP1, active compounds read low 0.994 | locus YAL040C, strain CLN3, active compounds read low 0.958 | locus YBR021W, strain FUR4, active compounds read low 0.892 | locus YBR229C, strain ROT2, active compounds read low 0.959 | locus YCL029C, strain bik1, active compounds read low 0.931 | locus YCL061C, strain MRC1 (second series), active compounds read low 1.01 | locus YDL035C, strain GPR1, active compounds read low 0.953 | locus YDL074C, strain BRE1, active compounds read low 0.972 | locus YDL101C, strain DUN1, active compounds read low 0.984 | locus YDL134C, strain PPH21, active compounds read low 0.966 | locus YDL192W, strain arf1, active compounds read low 0.941 | locus YDR101C, strain arx1, active compounds read low 0.933 | locus YDR150W, strain NUM1, active compounds read low 1.01 | locus YDR162C, strain NBP2, active compounds read low 0.953 | locus YDR318W, strain mcm21, active compounds read low 0.939 | locus YDR363W, strain ESC2, active compounds read low 0.987 | locus YDR388W, active compounds read low 0.928 | locus YDR502C, strain sam2, active compounds read low 0.94 | locus YEL061C, strain CIN8, active compounds read low 0.97 | locus YER002W, strain NOP16, active compounds read low 0.954 | locus YER110C, active compounds read low 0.932 | locus YER167W, strain BCK2, active compounds read low 0.943 | locus YGL086W, strain mad1, active compounds read low 0.985 | locus YGL248W, strain PDE1, active compounds read low 0.984 | locus YGR078C, strain PAC10, active compounds read low 0.986 | locus YGR135W, strain pre9, active compounds read low 0.933 | locus YGR252W, strain gcn5, active compounds read low 0.893 | locus YHR030C, strain SLT2, active compounds read low 0.941 | locus YHR079C, strain IRE1 (second series), active compounds read low 0.934 | locus YHR129C, strain ARP1, active compounds read low 0.952 | locus YHR200W, strain rpn10, active compounds read low 0.922 | locus YIL066C, strain RNR3, active compounds read low 0.983 | locus YIL073C, strain SPO22, active compounds read low 0.829 | locus YJL095W, strain BCK1, active compounds read low 1.01 | locus YJL134W, strain LCB3, active compounds read low 0.944 | locus YJL168C, strain set2, active compounds read low 0.94 | locus YJL187C, strain SWE1 (second series), active compounds read low 0.996 | locus YJR043C, strain POL32, active compounds read low 0.987 | locus YJR075W, strain HOC1, active compounds read low 1
